# CCHF vOTU inh: CCHFV vOTU protease inhibitors, primary screen, biochemical, Pep-AMC substrate, fluorescence | Crimean-Congo hemorrhagic fever virus L polyprotein viral ovarian tumor (vOTU) protease … | inhibition, % at 11.5 µM | 370,000 tested, 0.55% active | AID 651958, 2012; in the data active = inhibition above about 30%; note: 0% = vehicle wells with enzyme and 100% = no enzyme wells
# Mtb bLac sens: beta-lactam sensitization of Mtb H37Rv, H37Rv | 330,000 tested, 0.27% active | inhibition, % at 25 µM | M. tuberculosis H37Rv growth with meropenem, percent inhibition; call rule not given here;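 note: growth measured after seven days incubation then overnight dye step; 0% = bacteria only wells and 100% = bacteria with antibiotic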
# RecA splice inh: Mtb RecA intein splicing inhibitors, primary screen, biochemical, fluorescence, HTS. Protein RecA (Mycobacterium tuberculosis (strain ATCC 25618 / H37Rv)), P9WHJ3. cell-free RecA intein splicing. inhibition, % (test concentration not listed). 290,000 tested, 0.75% active; in the data active = inhibition above about 30%;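 note: 0% = vehicle wells and 100% = reference inhibitor control wells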
# Target sequence (P9WHJ3 whole entry, looked up, canonical isoform): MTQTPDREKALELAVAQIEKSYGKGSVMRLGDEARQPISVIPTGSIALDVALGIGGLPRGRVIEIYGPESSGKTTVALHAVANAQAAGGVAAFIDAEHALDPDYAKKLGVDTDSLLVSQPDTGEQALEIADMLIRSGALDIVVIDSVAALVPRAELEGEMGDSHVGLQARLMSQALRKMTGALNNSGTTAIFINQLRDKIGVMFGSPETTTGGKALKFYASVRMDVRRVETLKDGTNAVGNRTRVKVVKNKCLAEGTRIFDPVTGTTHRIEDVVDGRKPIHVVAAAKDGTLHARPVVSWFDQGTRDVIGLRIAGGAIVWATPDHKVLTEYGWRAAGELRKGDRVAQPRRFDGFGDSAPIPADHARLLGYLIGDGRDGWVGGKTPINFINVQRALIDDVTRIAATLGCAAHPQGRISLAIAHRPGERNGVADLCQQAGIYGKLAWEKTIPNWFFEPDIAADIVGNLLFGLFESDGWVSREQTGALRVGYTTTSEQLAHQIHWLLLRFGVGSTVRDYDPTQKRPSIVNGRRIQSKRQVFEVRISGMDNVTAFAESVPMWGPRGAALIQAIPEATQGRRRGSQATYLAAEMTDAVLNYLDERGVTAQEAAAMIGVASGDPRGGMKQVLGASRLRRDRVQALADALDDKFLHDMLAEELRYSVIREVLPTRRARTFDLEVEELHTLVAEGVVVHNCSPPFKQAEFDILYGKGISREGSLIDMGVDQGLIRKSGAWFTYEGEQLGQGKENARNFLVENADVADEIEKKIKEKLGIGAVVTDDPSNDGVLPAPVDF
# Mtb hypoxia rep: PubChem AID 1159583. M. tuberculosis hypoxia-regulated fluorescent reporter, fluorescence. fluorescence inhibition, % (no concentration beside the values). 300,000 tested, 0.1% active; in the data active = fluorescence inhibition mostly above about 23%, no sharp cut-off; inactive = mostly below about 17%
# PfHsp40 rescue: rescue of yeast from PfHsp40 toxicity, primary screen, S. cerevisiae, ATP luminescence | S. cerevisiae expressing PfHsp40, growth rescue | growth rescue, % at 12.5 µM | 340,000 tested, 0.68% active | AID 504582, 2011; in the data active = growth rescue above about 28%, passing the limit was not always enough;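 note: yeast W303a lacking pdr1 and pdr3 grown in galactose medium; growth measured after three days at 30 °C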
# The depositor's hits bear a star; u = inconclusive; x = no result shown. Only some compounds are listed: those with a hit (about 1.7% of all), similar ones and a draw of the others.
SMILES,CCHF vOTU inh,Mtb bLac sens,RecA splice inh,Mtb hypoxia rep,PfHsp40 rescue
Cc1cccc(C)c1C(=O)NC(Cc1ccccc1)C(=O)O (stereo unspecified),x,x,x,1.2,x
COc1ccc(Br)cc1C1C2C=CCC[C@@]2(C)C(=O)N1Cc1ccccc1 (stereo partly specified),x,x,x,-0.8,x
CCc1ccc(C(C)NC(=S)NCc2ccc(F)cc2)cc1 (stereo unspecified),3.6,-19.8,-1.6,-1.4,227.2*
Cc1ccc(S(=O)(=O)NC(=O)c2ccc(-c3ccc(-c4ccccc4)cc3)o2)c(C)c1,x,-4.1,36.4*,x,x
COCC(=O)Nc1c(C(=O)Nc2ccc3c(c2)OCO3)oc2ccccc12,4.8,-1.5,-15.6,-3.7,-0.2
O=C(Nc1ccccc1C(=O)Nc1nncs1)c1ccccc1,0.9,-8.1,-1.5,4.8,-1.0
O=C(C[n+]1ccccc1)NN=Cc1ccc(Cl)c(Cl)c1,x,x,x,9.4,x
CCC(=O)Nc1cccc(C2=NOC3(C2)CC(C(N)=O)N(C(=O)C2(C)CC2)C3)c1 (stereo unspecified),x,x,x,2.1,x
Clc1ccc(-c2n[nH]c3c2CCC3)cc1Cl,15.1,94.5,11.3,x,241.1*
Cc1cccc(NC(=O)CSc2ccc(-c3ccccn3)nn2)c1C,4.1,97.3,1.1,8.4,200.0*
CC12CCC(O)CC1=CCC1C2CCC2(C)C3=NN=CC3CC12 (stereo unspecified),6.0,x,x,4.2,85.5*
Cc1ccc(S(=O)(=O)NNC(=O)c2c(O)c3ccccc3[nH]c2=O)cc1,5.8,-3.2,-4.7,10.7,-1.7
O=C1N(c2ccc3c(c2)OCCO3)C(c2ccccc2)C1(F)F (stereo unspecified),-1.5,98.6,2.2,-4.0,43.4*
Cc1ccc(CN(C)C(=O)c2cccc(S(=O)(=O)N3CCc4ccccc43)c2)cc1,9.3,-14.1,x,-5.1,-0.6
Cc1[nH]nc2c1C(C(C)c1ccccc1)C(C#N)=C(N)O2 (stereo unspecified),4.7,-0.6,-1.2,-5.9,-1.7
O=C(NN=Cc1cc(Br)ccc1O)c1ccncc1,x,x,x,13.7,x
Cc1noc(C)c1CSCC(=O)Oc1ccc(N(C)S(=O)(=O)c2ccc(Cl)cc2)cc1,21.4,0.2,40.1*,6.5,-0.4
O=C(Nc1ccc2c(c1)CCC2)c1cc2ccccc2o1,4.1,94.2,-1.4,11.4,132.3*
COc1ccc(Nc2nc3ccc(OC)cc3s2)cc1,-0.3,-0.5,-3.7,-6.2,7.6
O=C(CCl)N=c1sccn1Cc1ccc(Cl)cc1Cl,-5.5,99.8,44.0*,18.5,-0.3
Cc1ccc(NC(=S)NC(=O)C2CCCC2)c(Br)c1,4.9,-3.5,x,-6.0,118.8*
Oc1c(Cl)cc(Cl)cc1C=Nc1ccc(N2CCOCC2)cc1,-9.0,-0.3,7.0,15.6,-0.5
[O-][n+]1c2ccccc2[n+]([O-])c2cc(O)ccc21,9.2,60.1,2.0,41.8*,-0.7
O=[N+]([O-])c1ccc(N=NN(CCO)CCO)cc1,15.4,-3.6,x,7.2,1.4
CCOC(=O)C(C)/C(C)=N/NC(=O)c1cc2ccccc2cc1O (stereo unspecified),9.4,0.6,-21.4,x,155.5*
SMILES,CCHF vOTU inh,Mtb bLac sens,RecA splice inh,Mtb hypoxia rep,PfHsp40 rescue
FC(F)(F)c1cc(Cl)c2nc(-c3ccccc3)c(Cc3cccc(Cl)c3)n2c1,30.7*,x,x,x,x
COc1ccc(NC(=S)NCCC(c2ccccc2)c2ccccc2)c(OC)c1,5.1,-5.8,9.6,x,38.9*
CCC(C)C(C(=O)N1CCN(C(=O)OC(C)(C)C)CC1)n1cc(-c2cn(C(C)C(=O)N3CCN(C(=O)OC(C)(C)C)CC3)nn2)nn1 (stereo unspecified),x,x,x,-9.4,x
O=C(N/N=C/c1ccc(-c2cccc([N+](=O)[O-])c2)o1)c1ccc([N+](=O)[O-])cc1,1.4,69.8,0.9,x,146.3*
O=C(CSCc1ccc(Cl)cc1)Nc1ccccc1C(=O)N1CCOCC1,1.1,-18.0,1.6,2.7,0.2
CCCCNC(=O)OC1CC2CCN3C(=O)CCC(C)(C)C(C1)C23 (stereo unspecified),x,x,x,0.4,x
CC(C)(C)c1[nH]nc2c1C(c1ccoc1)C(C#N)=C(N)O2 (stereo unspecified),2.1,0.4,56.4*,x,0.0
c1ccc(CN2CN=C(Nc3nc4ccccc4s3)NC2)cc1,-7.9,2.6,0.4,-0.8,-0.7
CCN1/C(=C/c2sc(-c3ccccc3C)c[n+]2C)Sc2ccccc21,-9.5,x,-8.5,x,312.3*
O=C1NCN(c2ccccc2)C12CCN(CCCC(c1ccc(F)cc1)c1ccc(F)cc1)CC2,1.3,100.1,38.2*,3.6,-1.9
C/C(=N\NC(=O)c1ccccc1O)c1c(O)n(C2CCCCC2)c(=O)[nH]c1=O,23.8,8.3,15.2,6.6,79.3*
CC(NC(=O)c1ccc(Br)cc1)c1ccc2c(c1)CCCC2 (stereo unspecified),-12.3,u,4.0,20.1,137.5*
O=C(O)C(CC(=NO)c1ccc(Br)cc1)P(=O)(c1ccccc1)c1ccccc1 (stereo unspecified),x,x,x,7.5,x
O=C(CSc1nnc(-c2ccccc2Cl)o1)Oc1ccc(Br)cc1,5.2,-13.2,61.1*,x,-0.3
OC(c1ccccc1)(c1ccccc1)C1CCN(CCCOc2cccc(C(F)(F)F)c2)CC1,21.8,x,x,x,x
Cc1ccc(N2C(=O)C(Cl)=C(NCCO)C2=O)c(C)c1,-8.1,12.9,32.8*,1.0,-0.7
O=S(=O)(Nc1ccc(-n2cccc2)cc1)c1ccc(Cl)c(Cl)c1,5.7,0.0,13.3,2.7,65.7*
Cc1ccc(NC(=O)C(C#N)=NNc2ccc(C(=O)O)cc2)c(C)c1,x,x,x,6.1,x
O=C(Nc1cccc(Cl)c1)c1ccc2c(c1)OCCO2,-2.8,0.5,0.2,-2.8,80.8*
CCc1ccc(C(C)=NNC(=O)c2ccc(-n3cnnn3)cc2)cc1,x,x,x,19.5*,x
CC(C)CC(=O)/C(=C\c1ccc(Cl)cc1Cl)n1cncn1,x,x,43.5*,21.0,125.4*
Oc1c(Cl)cc(Cl)c2cccnc12,9.5,x,5.5,-13.2,10.0
Cn1c(-c2c(N)n(CCc3ccccc3)c3nc4ccccc4nc23)nc2ccccc21,x,99.7,-86.3,-1.6,-1.3
Cc1ccc2c(c1)C(=O)N1C3c4cc(C)ccc4OCC3C(c3ccccc3)[C@]1(C)C(=O)N2 (stereo partly specified),x,x,x,6.1,x
Cc1[nH][nH]c(=O)c1C(c1c(C)[nH][nH]c1=O)c1cn(Cc2ccc(F)cc2)c2ccccc12,x,11.4,x,6.9,-0.5
Cc1cc2ncc(S(C)(=O)=O)c(N)n2n1,11.0,-4.2,-3.8,13.7,-1.9
CC1=C(C(=O)Nc2ccccc2)C(c2ccc(C)o2)n2c(sc(=Cc3ccco3)c2=O)=N1 (stereo unspecified),x,x,x,9.2,x
Cc1cc(/C=C2\SC(=S)NC2=O)c(C)n1-c1cccc(O)c1,23.2,-3.4,-2.1,4.3,239.6*
O=[N+]([O-])C(/C=C(\Cl)[N+](=O)[O-])=C1N(Cc2ccc(Cl)nc2)CCN1Cc1ccc(Cl)nc1,-6.2,8.5,61.5*,4.2,4.3
N#CC1=C(N)Oc2n[nH]c(-c3cccs3)c2C1C1C=CCCC1 (stereo unspecified),12.0,0.2,9.5,8.2,0.7

# Assay outcomes: PubChem BioAssay, several laboratories
